Source: the supplement of paper PMC11732987, “Enantioselective OTUD7B fragment discovery through chemoproteomics screening and high-throughput optimisation” (Communications Chemistry, 2025)

Tests used:
Experiment in all cases: log2 ratio of Biotin-Ahx-Ub-VS probe labelling (fragment/DMSO); higher = less target engagement (more negative = stronger competition), active = hit call of the paper (q ≤ 0.05, log2 ratio ≤ -1)
Conditions in all cases: compound concentration: 200 uM; treatment time: 3 h
ALG13 = target: T1, ALG13 (UniProt Q9NP73)
T1 sequence (whole entry): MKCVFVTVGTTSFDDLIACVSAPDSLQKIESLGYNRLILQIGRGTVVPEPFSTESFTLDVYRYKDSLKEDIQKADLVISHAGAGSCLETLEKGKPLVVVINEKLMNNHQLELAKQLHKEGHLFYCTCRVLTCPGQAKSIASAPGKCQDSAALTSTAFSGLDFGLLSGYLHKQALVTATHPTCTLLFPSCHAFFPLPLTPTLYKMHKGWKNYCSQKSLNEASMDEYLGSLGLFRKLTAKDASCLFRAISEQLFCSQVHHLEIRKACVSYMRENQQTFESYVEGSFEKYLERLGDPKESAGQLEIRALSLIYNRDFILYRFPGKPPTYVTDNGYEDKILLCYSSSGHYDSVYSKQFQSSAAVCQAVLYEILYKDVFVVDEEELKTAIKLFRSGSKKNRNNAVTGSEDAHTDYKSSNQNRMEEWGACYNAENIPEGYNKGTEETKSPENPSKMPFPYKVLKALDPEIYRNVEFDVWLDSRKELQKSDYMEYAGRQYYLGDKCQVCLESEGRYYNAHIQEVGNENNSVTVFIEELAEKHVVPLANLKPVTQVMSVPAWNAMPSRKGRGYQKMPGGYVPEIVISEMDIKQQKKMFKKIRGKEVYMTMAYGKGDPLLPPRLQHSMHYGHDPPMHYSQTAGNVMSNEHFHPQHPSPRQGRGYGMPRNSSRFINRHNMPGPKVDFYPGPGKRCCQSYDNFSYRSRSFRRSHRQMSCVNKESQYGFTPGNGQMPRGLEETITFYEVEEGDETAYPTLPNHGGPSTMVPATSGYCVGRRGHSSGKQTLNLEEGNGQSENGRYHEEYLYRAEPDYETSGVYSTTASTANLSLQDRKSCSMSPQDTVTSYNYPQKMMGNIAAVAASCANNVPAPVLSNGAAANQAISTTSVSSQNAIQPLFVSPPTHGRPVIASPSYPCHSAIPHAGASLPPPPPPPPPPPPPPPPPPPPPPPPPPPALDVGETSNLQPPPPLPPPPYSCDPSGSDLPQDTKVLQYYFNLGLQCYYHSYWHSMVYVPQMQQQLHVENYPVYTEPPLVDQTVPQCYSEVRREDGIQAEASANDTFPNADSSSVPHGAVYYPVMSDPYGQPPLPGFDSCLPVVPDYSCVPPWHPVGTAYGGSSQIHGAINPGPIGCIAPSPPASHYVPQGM
Method in brief: (§1)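 Fragment (200 µM) or vehicle was incubated for 3 h with triplicate HEK293T lysate samples of 495 µg, which were then treated with Biotin-Ahx-Ub-VS at 0.5 µM final for 1 h. Labelled DUBs were enriched on NeutrAvidin, digested with LysC and trypsin, and analysed by diaPASEF LC-MS/MS. Values are average log2 fragment/vehicle ratios from an unpaired t-test on global-median-normalised Spectronaut label-free quantities, using proteins with ≥2 unique peptides.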

ATXN3 = ATXN3 (UniProt P54252)
ATXN3, sequence (P54252 whole entry): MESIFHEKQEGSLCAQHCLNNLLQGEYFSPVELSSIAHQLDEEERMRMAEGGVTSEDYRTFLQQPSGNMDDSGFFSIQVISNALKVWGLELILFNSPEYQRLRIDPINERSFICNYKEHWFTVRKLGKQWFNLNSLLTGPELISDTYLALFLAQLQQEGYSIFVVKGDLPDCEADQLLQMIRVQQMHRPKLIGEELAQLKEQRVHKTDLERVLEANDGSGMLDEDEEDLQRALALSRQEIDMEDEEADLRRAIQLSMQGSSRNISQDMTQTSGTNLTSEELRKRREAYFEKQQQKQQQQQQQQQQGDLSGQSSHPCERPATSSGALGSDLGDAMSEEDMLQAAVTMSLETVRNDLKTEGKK
Method in brief: as §1

BAP1 = target: T2, BAP1 (UniProt Q92560)
T2 sequence (whole entry): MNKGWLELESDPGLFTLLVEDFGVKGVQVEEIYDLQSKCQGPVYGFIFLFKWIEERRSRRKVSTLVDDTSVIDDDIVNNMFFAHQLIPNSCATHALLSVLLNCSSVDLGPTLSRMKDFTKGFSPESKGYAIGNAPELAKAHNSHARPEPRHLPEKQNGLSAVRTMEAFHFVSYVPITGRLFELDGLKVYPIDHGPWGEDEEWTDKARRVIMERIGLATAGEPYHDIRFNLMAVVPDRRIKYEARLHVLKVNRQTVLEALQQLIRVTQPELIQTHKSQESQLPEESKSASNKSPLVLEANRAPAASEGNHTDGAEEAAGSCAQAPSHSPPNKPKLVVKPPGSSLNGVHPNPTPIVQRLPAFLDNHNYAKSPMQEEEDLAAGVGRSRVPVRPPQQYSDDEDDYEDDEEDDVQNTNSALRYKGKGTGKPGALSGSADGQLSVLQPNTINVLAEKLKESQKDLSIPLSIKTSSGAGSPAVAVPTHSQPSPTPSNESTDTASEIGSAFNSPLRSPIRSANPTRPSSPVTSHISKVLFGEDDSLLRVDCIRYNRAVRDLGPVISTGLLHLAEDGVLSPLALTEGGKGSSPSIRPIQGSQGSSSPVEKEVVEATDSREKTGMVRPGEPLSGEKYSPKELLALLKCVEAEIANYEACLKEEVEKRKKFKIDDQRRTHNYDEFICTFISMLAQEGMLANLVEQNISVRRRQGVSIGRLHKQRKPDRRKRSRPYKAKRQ
Method in brief: as §1

EIF3F = EIF3F (UniProt O00303)
EIF3F, sequence (O00303 whole entry): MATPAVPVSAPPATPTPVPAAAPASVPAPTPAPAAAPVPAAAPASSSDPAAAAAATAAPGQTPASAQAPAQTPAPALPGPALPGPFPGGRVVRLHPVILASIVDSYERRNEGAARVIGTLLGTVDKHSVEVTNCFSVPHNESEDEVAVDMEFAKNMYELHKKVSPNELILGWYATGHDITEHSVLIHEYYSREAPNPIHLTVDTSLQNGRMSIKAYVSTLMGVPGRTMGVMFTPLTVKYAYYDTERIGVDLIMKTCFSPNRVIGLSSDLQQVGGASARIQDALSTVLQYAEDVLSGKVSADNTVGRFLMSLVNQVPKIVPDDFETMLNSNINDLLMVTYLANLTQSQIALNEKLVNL
Method in brief: as §1

EIF3H = EIF3H (UniProt O15372)
EIF3H, sequence (O15372 whole entry): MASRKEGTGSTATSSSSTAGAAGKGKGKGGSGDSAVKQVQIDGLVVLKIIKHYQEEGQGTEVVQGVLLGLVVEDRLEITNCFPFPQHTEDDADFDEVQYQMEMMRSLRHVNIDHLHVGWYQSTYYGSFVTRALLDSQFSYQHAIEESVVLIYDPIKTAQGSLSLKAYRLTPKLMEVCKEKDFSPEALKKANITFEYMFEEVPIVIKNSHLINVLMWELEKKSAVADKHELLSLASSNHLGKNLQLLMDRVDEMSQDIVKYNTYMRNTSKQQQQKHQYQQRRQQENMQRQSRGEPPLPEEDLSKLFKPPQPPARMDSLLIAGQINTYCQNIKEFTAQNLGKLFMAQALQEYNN
Method in brief: as §1

FAM105A = target: T3, FAM105A (UniProt Q9NUU6)
T3 sequence (whole entry): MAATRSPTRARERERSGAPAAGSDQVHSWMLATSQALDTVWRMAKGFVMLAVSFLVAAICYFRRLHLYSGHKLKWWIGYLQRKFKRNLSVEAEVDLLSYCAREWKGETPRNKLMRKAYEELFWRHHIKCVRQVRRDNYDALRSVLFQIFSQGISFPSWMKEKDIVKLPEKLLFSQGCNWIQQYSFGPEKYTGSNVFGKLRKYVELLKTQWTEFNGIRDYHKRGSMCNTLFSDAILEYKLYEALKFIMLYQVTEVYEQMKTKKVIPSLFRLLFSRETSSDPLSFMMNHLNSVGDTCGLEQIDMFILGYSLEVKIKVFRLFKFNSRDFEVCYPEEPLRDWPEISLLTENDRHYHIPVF
Method in brief: as §1

OTUB1 = OTUB1 (UniProt Q96FW1)
OTUB1, sequence (Q96FW1 whole entry): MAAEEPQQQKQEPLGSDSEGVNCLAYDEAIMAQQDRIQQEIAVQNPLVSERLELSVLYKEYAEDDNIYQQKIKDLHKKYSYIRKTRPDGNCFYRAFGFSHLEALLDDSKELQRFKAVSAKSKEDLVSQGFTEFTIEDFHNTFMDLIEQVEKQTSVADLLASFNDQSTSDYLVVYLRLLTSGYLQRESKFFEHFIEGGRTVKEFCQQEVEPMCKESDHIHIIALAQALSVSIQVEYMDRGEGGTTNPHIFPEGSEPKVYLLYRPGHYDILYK
Method in brief: as §1

OTUD4 = target: T4, OTUD4 (UniProt Q01804)
T4 sequence (whole entry): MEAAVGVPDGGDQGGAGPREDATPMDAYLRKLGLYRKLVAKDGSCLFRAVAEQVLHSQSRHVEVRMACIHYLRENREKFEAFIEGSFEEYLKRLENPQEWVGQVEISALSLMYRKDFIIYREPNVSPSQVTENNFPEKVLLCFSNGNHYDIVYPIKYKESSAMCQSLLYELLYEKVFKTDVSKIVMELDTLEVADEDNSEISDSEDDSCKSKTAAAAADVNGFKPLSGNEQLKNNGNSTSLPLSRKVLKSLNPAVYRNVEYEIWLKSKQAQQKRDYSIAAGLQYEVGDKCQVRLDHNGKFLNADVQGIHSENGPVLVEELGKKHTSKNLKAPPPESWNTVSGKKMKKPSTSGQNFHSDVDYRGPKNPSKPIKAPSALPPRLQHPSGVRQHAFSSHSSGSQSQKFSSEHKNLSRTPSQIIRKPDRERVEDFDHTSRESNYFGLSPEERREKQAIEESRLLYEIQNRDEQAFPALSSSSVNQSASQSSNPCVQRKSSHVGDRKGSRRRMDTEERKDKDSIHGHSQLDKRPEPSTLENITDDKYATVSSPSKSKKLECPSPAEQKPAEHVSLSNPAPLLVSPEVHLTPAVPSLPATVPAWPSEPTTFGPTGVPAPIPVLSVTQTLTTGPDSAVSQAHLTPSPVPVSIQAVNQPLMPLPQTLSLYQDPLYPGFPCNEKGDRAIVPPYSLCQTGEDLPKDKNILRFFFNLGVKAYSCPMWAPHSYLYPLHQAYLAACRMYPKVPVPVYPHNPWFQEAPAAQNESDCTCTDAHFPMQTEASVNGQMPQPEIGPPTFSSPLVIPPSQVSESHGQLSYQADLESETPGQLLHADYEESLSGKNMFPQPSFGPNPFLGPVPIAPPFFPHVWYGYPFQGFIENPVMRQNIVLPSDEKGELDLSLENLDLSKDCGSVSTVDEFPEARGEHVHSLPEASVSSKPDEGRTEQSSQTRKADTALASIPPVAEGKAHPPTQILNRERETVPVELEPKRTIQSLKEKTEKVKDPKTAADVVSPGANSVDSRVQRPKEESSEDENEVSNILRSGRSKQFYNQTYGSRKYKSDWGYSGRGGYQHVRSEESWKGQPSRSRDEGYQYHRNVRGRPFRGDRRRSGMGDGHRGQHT
Method in brief: as §1

OTUD5 = target: T5, OTUD5 (UniProt Q96G74)
T5 sequence (whole entry): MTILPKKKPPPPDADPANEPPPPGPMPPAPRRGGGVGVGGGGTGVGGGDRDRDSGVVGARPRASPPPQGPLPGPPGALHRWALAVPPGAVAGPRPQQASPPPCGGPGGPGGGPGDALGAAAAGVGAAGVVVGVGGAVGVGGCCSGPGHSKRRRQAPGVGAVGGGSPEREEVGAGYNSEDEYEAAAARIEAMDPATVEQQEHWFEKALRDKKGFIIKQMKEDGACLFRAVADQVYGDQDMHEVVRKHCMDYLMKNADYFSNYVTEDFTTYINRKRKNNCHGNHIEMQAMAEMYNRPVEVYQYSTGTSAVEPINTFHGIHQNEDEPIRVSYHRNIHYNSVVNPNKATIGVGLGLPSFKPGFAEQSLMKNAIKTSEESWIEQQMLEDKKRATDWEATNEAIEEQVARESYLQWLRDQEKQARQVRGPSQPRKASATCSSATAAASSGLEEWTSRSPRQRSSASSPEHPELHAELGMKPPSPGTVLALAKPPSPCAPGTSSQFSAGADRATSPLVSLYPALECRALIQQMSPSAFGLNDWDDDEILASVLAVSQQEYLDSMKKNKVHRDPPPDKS
Method in brief: as §1

Measured: log2 ratio of Biotin-Ahx-Ub-VS probe labelling

O=C(CCl)N1CCN(c2nc3ccccc3o2)CC1
active: ATXN3 -1.05 | BAP1 -1.05
inactive: ALG13 0.254 | EIF3F -0.704 | EIF3H -0.664 | FAM105A 0.0333 | OTUB1 0.0507 | OTUD4 -0.141 | OTUD5 -0.83
